Compound activity (PubChem BioAssay)
TDP1 cell noCPT: qHTS for Inhibitors of human tyrosyl-DNA phosphodiesterase 1 (TDP1): qHTS in cells in absence of CPT; 420,000 compounds, 15% hits; AID 686978, 2013; Potency, µM (top dose mostly 46.2 µM), for inactives: at the highest dose activity change, negative = growth inhibition, usual class: inhibitors; DT40 Tdp1-/- hTDP1 cells, no CPT, ATP luminescence, 48 h; note: potency is the fitted concentration of half-maximal effect; nearly all actives have a fitted effect of over 55% in size
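Growth of hTDP1-complemented DT40 Tdp1-knockout cells is measured by ATP luminescence after at least 48 hr compound exposure at 37 °C, with DMSO substituting for the 20 nM CPT used in the parallel screen.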
HT1080-NT tox: qHTS for induction of synthetic lethality in tumor cells producing 2HG: qHTS for the HT-1080-NT fibrosarcoma cell line | 360,000 compounds, 1.6% hits | Potency, µM (series often up to 46.1 µM), for inactives: at the highest dose activity, negative = less viability, actives largely listed as cytotoxic | AID 686970, 2013 | HT-1080-NT fibrosarcoma viability, CellTiter-Glo ATP luminescence, 48 h;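 note: NT is the 2HG producing partner of a matched IDH1 knockdown line; potency is the fitted concentration of half-maximal effect; 0% = DMSO-treated cells and -100% = media-only wells without cells; nearly all actives have a fitted effect of over 55% in size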
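A 48-hour cytotoxicity screen used HT-1080-NT cells plated 2 hours before compound delivery. ATP-based CellTiter-Glo luminescence measured viability, normalized to DMSO and no-cell controls.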
TDP1 cell CPT: qHTS for Inhibitors of human tyrosyl-DNA phosphodiesterase 1 (TDP1): qHTS in cells in presence of CPT | chicken DT40 Tdp1-/-;hTDP1 cells + 20 nM CPT, ATP luminescence, 48 h | Potency, µM (highest dose often 46.2 µM), for inactives: top-dose activity change, negative = growth inhibition, hits mostly inhibitors | 420,000 compounds, 12% hits; note: potency is the fitted concentration of half-maximal effect; nearly all actives have a fitted effect of over 55% in size
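Chicken DT40 Tdp1-/- cells stably complemented with human TDP1 were seeded at 400 cells/well in medium containing 20 nM camptothecin, exposed to pin-transferred compounds, and grown at 37 °C for at least 48 hr. Viability was read as ATP luminescence.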
ELG1 repair inh: qHTS screen for small molecules that inhibit ELG1-dependent DNA repair in human embryonic kidney (HEK293T) cells expressing luciferase-tagged ELG1; HEK293T ELG1-luciferase reporter, luminescence, 16 h; DNA damage induced by 5-fluorouridine; Potency, µM (titrated, usually from 46.1 µM), for inactives: at the top dose activity change, negative = inhibition, actives largely listed as inhibitors; 330,000 compounds, 2.3% hits; AID 504467, 2011; note: potency is the fitted concentration of half-maximal effect; nearly all actives have a fitted effect of over 55% in size
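Reporter activity after DNA damage by 5-fluorouridine is monitored. Compound-treated cells incubate 16 hr at 37 °C, then ONE-Glo is added for 30 min before luminescence reading.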
HT1080 IDH1KD tx: qHTS for induction of synthetic lethality in tumor cells producing 2HG: qHTS for the HT-1080-IDH1KD cell line | HT-1080 IDH1 knockdown viability, ATP luminescence, 48 h | Potency, µM (doses to about 46.1 µM), without a hit: top-dose activity, negative = toxicity, usual class: cytotoxic | 360,000 compounds, 2% hits;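 note: potency is the fitted concentration of half-maximal effect; 0% = DMSO wells and -100% = cell-free medium wells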
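IDH1KD HT-1080 cells, 750/well, RPMI + 5% FBS; compound pinned after 2 h settling; 48 h, 37 °C; CellTiter-Glo luminescence; % activity normalised to DMSO and no-cell wells; curves fitted, classed by r2 and efficacy.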
IL-1B inflam inh: qHTS for Inhibitors of Inflammasome Signaling: IL-1-beta AlphaLISA Primary Screen | THP-1 LPS/ATP IL-1B secretion, AlphaLISA, 16 h; stronger effect = lower value | activity change, % at 57.5 µM | 360,000 compounds, 4.7% hits | AID 743279, 2014; in the data active = activity change below about -50%; inconclusive = mostly about -30% to -49%
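THP-1 cells pretreated 1 hr with compounds (up to 57.5 uM final), then stimulated with LPS (250 ng/mL final) plus ATP (1.25 mM final); secreted IL-1B measured by AlphaLISA after 16 hr, decreased signal indicating inhibition.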
An asterisk follows results filed as active; ? = inconclusive; nt = not tested or not shown. Hits are enriched below; roughly 19% of the tested compounds scored in any of these assays. Unless noted, calls come from the whole dose curve; as a rule, active = well fitted curve in the direction sought with a large enough effect; inconclusive = small, poorly fitted or top-dose-only effect, or another doubt; inactive = no such curve, though single readings can be large; an effect the other way counts as inactive or inconclusive. Unless noted, % is set by controls: 0 for no effect and ±100 for the full control effect.

SMILES	TDP1 cell noCPT	HT1080-NT tox	TDP1 cell CPT	ELG1 repair inh	HT1080 IDH1KD tx	IL-1B inflam inh
Fc1ccc(NC(=S)N/N=C/c2ccc(F)c(F)c2)cc1	6.51µM*	-0.1%	4.11µM*	14.0%	10.6%	31.1
Cc1ccccc1S(=O)(=O)NNC(=O)C(=O)NNc1ccccn1	23.1µM*	-21.9%	?	-1.6%	?	26.9
CCCCCN(CCCCC)c1ccc(/C=C/c2ccnc3ccccc23)cc1	12.6µM*	nt	?	nt	nt	nt
O=C(/C=C/c1cc(Br)ccc1O)c1ccco1	2.59µM*	9.2µM*	6.51µM*	?	9.2µM*	-71.4*
COc1ccc(CN2CCN(CC(O)Cn3c4ccccc4c4ccccc43)CC2)cc1 (stereo unspecified)	?	18.4µM*	?	-9.2%	?	-57.5*
COc1cc(/C=C/C(=O)OCC(=O)N2CCC(C)CC2)ccc1O	-14.9%	-12.7%	-10.2%	19.5%	-19.0%	-0.2
O=C(NCCOc1ccccc1)c1cccc2c1C(=O)c1ccc(Cl)cc1S2(=O)=O	23.1µM*	-19.5%	?	?	-0.5%	-81.2*
CCC1=Nc2cc(C(=O)NCCN3CCCC3)ccc2Sc2ccccc21	?	4.3%	?	8.4%	3.0%	-0.7
Cc1ccc(NC(=O)CCCn2c3ccccc3c(=O)c3cc(C)ccc32)c(Br)c1	14.6µM*	nt	?	nt	nt	nt
COc1ccccc1C(=O)Nc1ccc(OCC(=O)N2CC(C)CC(C)C2)cc1 (stereo unspecified)	?	4.0%	?	-15.1%	2.9%	-6.3
CCOc1ccccc1CNC(=O)c1c(C)oc2ncnc(N3CCOCC3)c12	-6.7%	nt	-1.4%	nt	nt	nt
COc1c(C)cccc1C(=O)Nc1ccc(CN2CCOCC2)cc1	-19.4%	5.4%	-2.6%	?	-6.1%	-14.6
O=C(NCCNc1ccc([N+](=O)[O-])cc1C(F)(F)F)c1ccccc1F	?	?	?	8.2%	-24.2%	?
CCNC(=O)C1CCCN(C(=O)c2ccc(C(F)(F)F)cc2)CC1 (stereo unspecified)	-6.8%	30.0%	-6.1%	nt	24.2%	28.0
CC1CCCN(C(=O)c2ccc3c(=O)n4nc(Nc5ccccc5)sc4nc3c2)C1 (stereo unspecified)	?	-5.3%	-41.4%	nt	-14.0%	-15.3
CCN(CC)S(=O)(=O)c1ccc(N2CCOCC2)c(NC(=O)c2nn(C)c(=O)c3ccccc23)c1	-1.4%	1.8%	-11.2%	nt	4.1%	0.6
COc1ccccc1C=NN=C1c2ccccc2-c2ccccc21	-7.6%	7.4%	0.3%	nt	?	17.9
